Here are results for 1 compound from PubChem BioAssay AID493188 (National Center for Advancing Translational Sciences (NCATS), 2011).

Records with an inconclusive call do not appear. The source made the active and inactive calls. Calls follow the shape of the dose curve; as a rule, active = well fitted inhibition curve with a large enough effect; inconclusive = small, poorly fitted or top-dose-only effect; inactive = flat fitted curve, though single readings scatter.

The assay has as its target Galactokinase (Homo sapiens) (UniProt P51570). Nature of the assay: Confirmation Assay for Inhibitors of Human Galactokinase (GALK): SAR round 2. An excerpt:
NIH Molecular Libraries Probe Production Centers Network [MLPCN] NIH Chemical Genomics Center [NCGC] MLPCN Grant: R03 MH085689-01 Assay Submitter (PI): Kent Lai (University of Utah School of Medicine, 50 N Mario Capecchi Drive, Salt Lake City, UT 84132) NCGC Assay Overview Inherited deficiency of galactose-1-phosphate uridyltransferase (GALT) can result in a potentially lethal disorder called Classic Galactosemia (OMIM 230400). Several lines of evidence indicate that an elevated level of galactose-1-phosphate (gal-1-p), the product of galactokinase (GALK), is a major, if not sole, pathogenic mechanism in patients with classic galactosemia. Therefore, finding inhibitors of GALK is a potential novel therapy for this inherent metabolic disease and is the long term goal of this project. Active compounds observed in the qHTS GALK assay (AID: 1868) were cherry picked and re-screened for validation. […]
NCGC Assay Protocol Summary: Three uL/well of ATP-buffer solution (35 uM ATP, 20mM HEPES pH8.0, 5 mM MgCl2, 60 mM NaCl, 1 mM DTT, 0.01% BSA final concentration) was dispensed into 1536-well, assay plates (Greiner, solid white medium-binding plates) with Aurora Discovery BioRAPTR Flying Reagent Dispenser (FRD; Beckton-Dickenson). […] Luminescence was detected with the ViewLux plate reader (Perkin Elmer, Waltham, MA) after 2 min incubation using a 1 sec exposure time and 2x binning.

Galactokinase (Homo sapiens), sequence (P51570 whole entry, looked up): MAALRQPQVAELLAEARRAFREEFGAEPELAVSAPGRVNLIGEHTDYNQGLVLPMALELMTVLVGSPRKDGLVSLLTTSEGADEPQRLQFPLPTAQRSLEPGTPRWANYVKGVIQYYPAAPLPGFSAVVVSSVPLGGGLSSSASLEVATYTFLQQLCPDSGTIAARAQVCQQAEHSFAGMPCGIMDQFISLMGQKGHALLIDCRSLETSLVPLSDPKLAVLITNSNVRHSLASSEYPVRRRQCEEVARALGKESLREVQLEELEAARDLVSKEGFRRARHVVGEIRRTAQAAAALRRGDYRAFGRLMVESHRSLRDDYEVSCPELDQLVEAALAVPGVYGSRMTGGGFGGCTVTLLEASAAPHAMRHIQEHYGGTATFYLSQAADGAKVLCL

For the compound `CC(=O)OCOCC(=O)OCO[P+](=O)C(OCOC(C)=O)c1cc([N+](=O)[O-])ccc1Oc1ccc(Br)cc1` (stereo unspecified), the compound was called inactive.
